From PubChem BioAssay (EPA / NIEHS)
Where “and” joins values, the source holds several entries; their conditions need not be identical. Equal entries are not always repeated. Results filed as inconclusive are left out. Calls of active or inactive are those of the source. The calls were made as follows, unless noted: active = hit-call score of the fitted dose curve at least 0.9, where 1 is the maximum; inconclusive = response in the unintended direction; inactive = score below 0.9.

Assays:
[1] = Tanguay_ZF_120hpf_SOMI_legacy: (Legacy) Oregon State University Tanguay Lab 120 Hour Post-fertilization zebrafish Assay for Somite Malformation (AID 2283647)
Summary of the method: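 Somitogenesis defects are recorded as binary calls in whole larvae at 120 hpf after continuous static chemical exposure starting at 6 hpf in dechorionated 5D embryos. DMSO serves as negative control and baseline.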

[2] = Tanguay_ZF_120hpf_PFIN_legacy: (Legacy) Oregon State University Tanguay Lab 120 Hour Post-fertilization zebrafish Assay for Pectoral Fin Malformation (AID 2283648);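 also: each larva judged yes or no for fin defect by brightfield with dead larvae skipped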
Summary of the method: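 Dechorionated Tropical 5D wild-type zebrafish embryos, one per well, statically exposed from 6 to 120 hpf at 28C with 0.64% DMSO final. Pectoral fin malformation scored present/absent by brightfield at 120 hpf; not scored in dead embryos.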

[3] = Tanguay_ZF_120hpf_CFIN_legacy: (Legacy) Oregon State University Tanguay Lab 120 Hour Post-fertilization zebrafish Assay for Caudal Fin Malformation (AID 2283649)
Summary of the method: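 Single dechorionated 5D wild-type embryos are dosed at 6 hpf (final DMSO 0.64%) and held statically at 28C. Caudal fin malformation is recorded as present or absent at 120 hpf under brightfield, excluding dead embryos.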

[4] = Tanguay_ZF_120hpf_PIG_legacy: (Legacy) Oregon State University Tanguay Lab 120 Hour Post-fertilization zebrafish Assay for Pigmentation Malformation (AID 2283650)
Summary of the method: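 Dechorionated Tropical 5D wild-type embryos, one per well from 6 hpf, statically exposed at 28C in the dark until 120 hpf, 0.64% DMSO final. Pigmentation scored present/absent by brightfield microscopy; dead embryos not scored; fitted versus DMSO.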

[5] = Tanguay_ZF_120hpf_CIRC_legacy: (Legacy) Oregon State University Tanguay Lab 120 Hour Post-fertilization zebrafish Assay for Circulatory Malformation (AID 2283651)
Summary of the method: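 Tropical 5D wild-type embryos, dechorionated with pronase at 4 hpf, were placed singly in wells at 6 hpf and exposed statically at 28C to 120 hpf (0.64% DMSO final). Circulatory malformation was scored present/absent by brightfield microscopy.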

[6] = Tanguay_ZF_120hpf_SWIM_legacy: (Legacy) Oregon State University Tanguay Lab 120 Hour Post-fertilization zebrafish Assay for Swim Bladder Malformation (AID 2283654);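 also: swim bladder malformation in each larva scored yes or no under brightfield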
Summary of the method: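 Dechorionated wild-type Tropical 5D zebrafish embryos, one per well from 6 hpf, were statically exposed at 28C until 120 hpf in 0.64% DMSO. Swim bladder malformation scored as present/absent by brightfield microscopy; not scored in dead larvae.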

[7] = Tanguay_ZF_120hpf_TRUN_legacy: (Legacy) Oregon State University Tanguay Lab 120 Hour Post-fertilization zebrafish Assay for Truncated Body (AID 2283655)
Summary of the method: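 Single dechorionated zebrafish embryos received test chemical from 6 hpf in 0.64% DMSO, kept at 28C. At 120 hpf, brightfield inspection noted any truncated body.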

[8] = Tanguay_ZF_120hpf_NC_legacy: (Legacy) Oregon State University Tanguay Lab 120 Hour Post-fertilization zebrafish Assay for Notochord and Tail Malformation (AID 2283656)
Summary of the method: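 Dechorionated 5D zebrafish, 1/well from 6 hpf; static exposure to 120 hpf, 28C, sealed, dark; final DMSO 0.64% v/v. NC scored binary (present/absent); dead embryos not scored. Fit vs DMSO baseline, gain direction.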

[9] = Tanguay_ZF_120hpf_TR_legacy: (Legacy) Oregon State University Tanguay Lab 120 Hour Post-fertilization zebrafish Assay for Touch Response (AID 2283667)
Summary of the method: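 Tropical 5D wild-type zebrafish embryos statically exposed to 120 hpf at 28°C, sealed and dark-covered, 0.64% DMSO final; touch response scored as present/absent by brightfield microscopy at 120 hpf. Trimethyltin chloride 5 uM positive control; dead embryos not scored.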

[10] = CCTE_Padilla_ZF_144hpf_TERATOSCORE: (Legacy) CCTE's 144 Hour Post-fertilization zebrafish Assay Teratoscore, Padilla Lab (AID 2283679; active = hit-call score of the fitted dose curve at least 0.9, where 1 is the maximum; inactive = score below 0.9;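 as to AC50: zebrafish embryos with chorions exposed by immersion from 6-8 hpf to 5 dpf with daily renewal; teratogenicity score from eye scoring of death hatching and malformations at 144 hpf; higher score means more developmental defects relative to DMSO baseline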)
Summary of the method: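 Larvae scored by eye at 144 hpf for death, hatching and malformations after a day in clean Hanks'. Before that, daily-renewed exposure at 80 uM (0.4% DMSO, 26C) from roughly 6-8 hpf through 5 dpf, 4 embryos per chemical.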

[11] = STM_H9_OrnithineISnorm_perc: Stemina devTOX quickPredict H9 human embryonic stem cell (hESC)-based Assay for Ornithine (ORN) Metabolite Biomarker, Normalized (AID 2283712; active = hit-call score of the fitted dose curve at least 0.9, where 1 is the maximum; inactive = score below 0.9;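 also: ornithine released into spent medium during last day measured by mass spectrometry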)
Summary of the method: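 Undifferentiated pluripotent H9 hESCs were exposed to compound for 72h, with media and compound replaced every 24h. Ornithine in final 24-h conditioned media was measured by UPLC-HRMS, normalized to 13C-labeled spike-in standard and to median 0.1% DMSO control.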

[12] = STM_H9_CystineISnorm_perc: Stemina devTOX quickPredict H9 human embryonic stem cell (hESC)-based Assay for Cystine (CYSS) Metabolite Biomarker, Normalized (AID 2283713; active = hit-call score of the fitted dose curve at least 0.9, where 1 is the maximum; inactive = score below 0.9)
Summary of the method: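 Undifferentiated H9 hESCs were exposed to compound for 72h, with medium and compound replaced every 24h. Final-24h conditioned medium was deproteinized and analyzed by UPLC-HRMS. Cystine EIC area was normalized to spiked C13 standard and 0.1% DMSO median.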

[13] = Tanguay_ZF_120hpf_ActivityScore_legacy: (Legacy) Oregon State University Tanguay Lab 120 Hour Post-fertilization zebrafish Assay Score for Activity (AID 2283742)
Summary of the method: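 Dechorionated Tropical 5D embryos, one per well from 6 hpf, statically exposed to 120 hpf at 28 °C in 0.64% DMSO. Mortality and malformations scored binary by brightfield microscopy; activity score combines 18 endpoints, fitted positively versus DMSO.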

[14] = test system: Thyroperoxidase (TPO), gene 54314; test: CCTE_Simmons_AUR_rTPO: CCTE's Amplex UltraRed Assay for Thyroperoxidase (TPO) Inhibition, Simmons Lab (AID 2283662);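 also: potency for loss of signal meaning inhibition of peroxidase activity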
Summary of the method: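 Rat thyroid microsomal TPO + 25 uM AUR in 200 mM K phosphate; cpd 5 nM–87.5 uM [final], 8 conc, 0.5% DMSO; 300 uM H2O2 starts rxn; 37C dark 30 min; endpoint FI 544/590 nm; n=3.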

[15] = CCTE_Simmons_CellTiterGLO_HEK293T: Viability Assessment in CCTE's Assays for Thyroperoxidase (TPO) Inhibition, Simmons Lab (AID 2283665);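 also: cells exposed to compound for 24 h before readout; actives reduce ATP signal below DMSO vehicle meaning cytotoxicity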
Summary of the method: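 HEK293T cells in DMEM with 1% FBS were dosed with 8 concentrations (5 nM–87.5 uM final, 0.5% DMSO) for 24 hr at 37C; ATP content was read by CellTiter-Glo luminescence, loss-of-signal versus DMSO, three biological replicates.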

Measured: AC50

ClC1=C(Cl)[C@]2(Cl)[C@H]3[C@H]([C@@H]4C=C[C@H]3C4)[C@@]1(Cl)C2(Cl)Cl
active: [10] 976 nM and 4.66 µM
not listed: [14] | [15]
inactive: all other assays above

CC(C)(O)c1cnn2c(-c3ccc(F)c(-c4c(F)cccc4C#N)c3)cnc2n1
not listed: [8] | [10] | [11] | [12] | [14] | [15]
inactive: all other assays above

CC(C)(C)OOC(=O)c1ccccc1
inactive: [1] | [2] | [3] | [4] | [5] | [6] | [7] | [13]

CCN(CC)N=O
not listed: [5] | [10] | [14] | [15]
inactive: all other assays above

Clc1ccc(C(c2ccc(Cl)cc2)C(Cl)(Cl)Cl)cc1
active: [10] 3.44 µM
not listed: [9] | [14] | [15]
inactive: all other assays above

COP(=S)(OC)SCN1C(=O)c2ccccc2C1=O
active: [14] 12.9 µM | [15] 43.8 µM | [10] 52.6 µM
not listed: [6] | [11] | [12]
inactive: all other assays above

ClCCOCCCl
not listed: [10] | [11] | [12] | [14] | [15]
inactive: all other assays above

[O-][Cl+]O
not listed: [7] | [8] | [11] | [12] | [14] | [15]
inactive: all other assays above

Clc1ccc(Cl)c(Cl)c1
not listed: [7] | [14] | [15]
inactive: all other assays above

CCC12COCN1COC2
not listed: [6] | [11] | [12] | [14] | [15]
inactive: all other assays above

O=C1CCCO1
not listed: [8] | [10] | [14] | [15]
inactive: all other assays above
